Laboratory results as given in PubChem BioAssay (EPA / NIEHS).
Records with an inconclusive call do not appear. Calls of active or inactive are those of the source. Rule for the calls: active = hit-call score of the fitted dose curve at least 0.9, where 1 is the maximum; inconclusive = response in the unintended direction; inactive = score below 0.9. Where a SMILES comes first, the peptide text is derived from it. [ ]: non-standard residue; d: D form. pGlu = O=C1CC[C@@H](C(=O)O)N1

Assay: TOX21_p53_BLA_p2_viability: Viability Assessment in the Tox21 HCT-116 p53 Agonism Beta-lactamase Assay, Phase 2 (AID 2283591);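 note: compound exposure lasted 16 h at 37 °C; actives lower the ATP signal meaning cytotoxicity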
Summary of the method: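 HCT-116 p53-bla cells (4000/well) rested 5 h at 37C, then received compounds in DMSO (217-fold dilution) for 16 h at 37C, 5% CO2. After the CCF4 read, CellTiter-Glo was added; ATP luminescence was read after 30 min at room temperature.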

Row | SMILES | outcome
1 | CC[C@H](C)[C@H](NC(=O)[C@H](Cc1ccccc1)NC(=O)[C@H](C)NC(=O)[C@H](CC(=O)O)NC(=O)[C@H](CCCCN)NC(=O)[C@H](CO)NC(=O)[C@@H]1CCCN1C(=O)[C@@H]1CCC(=O)N1)C(=O)NCC(=O)N[C@@H](CC(C)C)C(=O)N[C@@H](CCSC)C(N)=O ([pGlu]PSKDAFIGLM-NH2) | inactive
2 | Oc1ccc(-c2ccc(O)cc2)cc1 | inactive
3 | CC[N+](C)(CC)CCOC(=O)C(O)(c1ccccc1)C1CCCCC1 (centres undefined) | inactive
4 | CCCCC(=O)N(C)C | inactive
5 | CC(O)Cn1cnc2c1c(=O)n(C)c(=O)n2C (centres undefined) | inactive
6 | CSc1ccc(C(=O)c2[nH]c(=O)[nH]c2C)cc1 | inactive
7 | CCCCCCCC/C=C\CCCCCCCCCCCC(=O)O | inactive
8 | OC(CN1CCCCC1)c1cc(-c2ccccc2)on1 (centres undefined) | inactive
9 | NS(=O)(=O)c1cc(C(=O)O)cc(N2CCCC2)c1Oc1ccccc1 | inactive
10 | C[C@@H]1C[C@H]2[C@@H]3C[C@H](F)C4=CC(=O)C(Cl)=C[C@]4(C)[C@@]3(F)[C@@H](O)C[C@]2(C)[C@@]1(O)C(=O)CO | inactive
11 | OC[C@H]1O[C@@H](O[C@@H]2[C@@H](CO)O[C@](O)(CO)[C@H]2O)[C@H](O)[C@@H](O)[C@H]1O | inactive
12 | CCOC(=O)CC(C)=O | inactive
13 | CC1(C)[C@@H](OC(=O)CCC(=O)O)CC[C@]2(C)[C@H]3C(=O)C=C4[C@@H]5C[C@@](C)(C(=O)O)CC[C@]5(C)CC[C@@]4(C)[C@]3(C)CC[C@@H]12 | inactive
14 | CCOC(=O)O[C@]1(C(=O)COC(=O)CC)CC[C@H]2[C@@H]3CCC4=CC(=O)C=C[C@]4(C)[C@H]3[C@@H](O)C[C@@]21C | inactive
